Here are results for 69 molecules from PubChem BioAssay AID651640 (Broad Institute, 2012).

Out of some 350,000 compounds screened, about 6,000 (1.7%) were called active. About 5% were inconclusive and are not listed. This is one part of a sample in which actives are shown more often than they occur. Values without a mark were called inactive. No stated cut-off is given here; in the data, active means CPE inhibition above about 20% (passing the limit was not always enough); inconclusive means no clear call, values can overlap the other calls; tested in BHK-21 cells.

The nature of this assay: protection of cells from dengue 2 killing – plate reader, single concentration, primary screen (AID 651640).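 Further: 0% = median of neutral control wells and 100% = median of positive control wells.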 The settings on record: DENV2-infected cells, cytopathic effect rescue, at 9.99 µM, active compounds read high. (In general: Damage to the host cells serves as the signal in cytopathic effect assays.)
In the case of `C[C@@H]1CCCCO[C@@H](CN(C)C(=O)CCC(F)(F)F)[C@H](C)CN([C@@H](C)CO)C(=O)c2cc(NC(=O)CCCN(C)C)ccc2O1`, the CPE inhibition was 3.1%. In the case of `C[C@@H]1CCCCO[C@H](CN(C)S(=O)(=O)c2cccs2)[C@@H](C)CN([C@H](C)CO)C(=O)c2cc(NC(=O)Nc3ccccc3)ccc2O1`, the CPE inhibition is 9.31%. Take `C[C@@H]1CN([C@@H](C)CO)C(=O)c2cc(NC(=O)Nc3ccc(C(F)(F)F)cc3)ccc2O[C@@H](C)CCCCO[C@H]1CN(C)C(=O)CCCN(C)C`: the CPE inhibition is -0.11%. For the molecule `O=C(O)c1ccc(N/N=C/c2cn(-c3ccccc3)nc2-c2cccs2)cc1`, the CPE inhibition is -1.67%. Take `COc1ccc(C#Cc2cnc3c(c2)C(=O)N([C@H](C)CO)C[C@H](C)[C@@H](CN(C)C)O3)cc1`: the CPE inhibition is 19.9%. To `O=C(N[C@H]1CC[C@@H](CCNS(=O)(=O)c2ccc(Cl)cc2)O[C@H]1CO)c1cccc(F)c1` belongs -5.79%; to `CCC(CC)COC(=O)C1=C(C)NC(=O)NC1c1ccc([N+](=O)[O-])cc1` (centres undefined), 4.17%. Regarding `COC(=O)C1=C(C)N(Cc2cccc(C(F)(F)F)c2)C(=NCc2ccccc2)NC1c1ccc(Cl)cc1` (centres undefined), the CPE inhibition was 27.3% (active). To `COc1ccc(-c2ccccc2[C@H]2[C@@H](CO)N(C(=O)C3CCC3)[C@H]2C#N)cc1` belongs 70.3% (active); to `CCS(=O)(=O)Nc1ccc2c(c1)C(=O)N(C)[C@H]1CC[C@@H](CC(=O)N3CCCCC3)O[C@H]1CO2`, -4.09%; to `O=C(C[C@@H]1CC[C@@H](NC(=O)CC2CC2)[C@H](CO)O1)NCc1ccc(-c2ccccc2)cc1`, 2.21%.

Take `CCC(=O)N1CCCCN2[C@H](CO)[C@@H](c3ccc(-c4cccnc4)cc3)[C@H]2C1`: the CPE inhibition was -0.425%.

For the molecule `Cc1ccc(S(=O)(=O)N(C)C[C@@H]2Oc3ccc(NC(=O)NC4CCCCC4)cc3C(=O)N([C@@H](C)CO)C[C@H]2C)cc1`, the CPE inhibition was 23.4% (active). Take `CCNC(=O)C[C@@H]1CC[C@@H]2[C@H](COc3ccc(NC(=O)Nc4cccc(C)c4)cc3C(=O)N2C)O1`: the CPE inhibition is -13.2%. With `COc1ccc2c3c([nH]c2c1)[C@@H](CO)N(C(=O)c1cccc(F)c1)CC31CN(C(C)=O)C1` the figure was -11.3%; with `CCC(=O)N1CC2(C1)CN(Cc1cc(F)ccc1F)[C@@H](CO)c1[nH]c3cc(OC)ccc3c12`, 47.6% (active). Take `O=C(O)/C=C/c1cn(-c2ccccc2)nc1-c1cccs1`: the CPE inhibition was 21.7% (active).

Turning to `O=C(NCC[C@H]1CC[C@@H](NC(=O)C2CCCCC2)[C@@H](CO)O1)c1ccc(F)cc1`, the CPE inhibition was 50.9% (active). For the molecule `O=C(CN1CCOCC1)NC[C@@H]1N[C@@H](CO)[C@@H]1c1ccc(-c2ccccc2)cc1`, the CPE inhibition is 29.8% (active). Turning to `C[C@@H]1CN([C@@H](C)CO)C(=O)c2cc(NC(=O)Nc3ccc(C(F)(F)F)cc3)ccc2O[C@@H](C)CCCCO[C@H]1CN(C)C(=O)c1ccccc1`, the CPE inhibition was 25.6% (active). As to `COc1ccc(CNC(=O)C2CCCC2)cc1`, the CPE inhibition is -2.88%. As to `CCC(=O)N1C[C@@H](O)COC[C@H]2O[C@H](CC(=O)NCC3CCCCC3)CC[C@@H]21`, the CPE inhibition was -3.58%. With `CC(=O)N[C@@H]1CC[C@@H](CCNC(=O)C2CC2)O[C@H]1CO` the figure was 1.82%; with `C[C@@H]1CN([C@@H](C)CO)S(=O)(=O)c2ccc(-c3cccc(C(=O)N(C)C)c3)cc2O[C@@H]1CN(C)C`, -3.85%; with `C[C@@H]1CN([C@H](C)CO)C(=O)c2cccc(NC(=O)Nc3ccccc3)c2O[C@@H]1CN(C)C(=O)NC1CCCCC1`, -11%. With `O=C(C[C@@H]1CC[C@H](NS(=O)(=O)c2ccc(F)cc2)[C@@H](CO)O1)NCc1ccccc1F` the figure was 1.66%; with `O=C(C[C@H]1CC[C@@H]2[C@H](COC[C@H](O)CN2S(=O)(=O)c2ccc(F)cc2)O1)NCCN1CCCCC1`, -7.98%. On to `Cc1c(C(=O)NCCCc2ccccc2)cccc1[N+](=O)[O-]`, for which the CPE inhibition is 4.47%. Regarding `COc1cc2c(cc1OC)C(c1cccc([N+](=O)[O-])c1)=NCC2`, the CPE inhibition was 3%. On to `CC(C)[C@@H](C)/C=C/[C@@H](C)[C@H]1CC[C@@H]2[C@]1(C)CCC1[C@]23C=C[C@]2(C[C@@H](O)CC[C@]12C)N(c1ccc([N+](=O)[O-])cn1)O3` (some centres undefined), for which the CPE inhibition was -2.89%. With `COc1cccc(-c2cn(CC[C@H]3CC[C@H](NC(=O)CN(C)C)[C@H](CO)O3)nn2)c1` the figure was -8.73%. Take `CO[C@H]1CN(C)C(=O)c2ccc(NC(=O)c3cccc(F)c3)cc2OC[C@@H](C)N(C(C)=O)C[C@@H]1C`: the CPE inhibition is -2.36%. To `C[C@H](CO)N1C[C@H](C)[C@@H](CN(C)S(=O)(=O)c2cccs2)Oc2ccc(NC(=O)Nc3ccc(C(F)(F)F)cc3)cc2CC1=O` belongs 3.14%; to `CCC(=O)Nc1ccc2c(c1)C(=O)N(C)C[C@H](OC)[C@@H](C)CN(Cc1cccnc1)[C@H](C)CO2`, 3.46%. For `COCC(=O)N1CCCCN2[C@H](CO)[C@@H](c3ccc(-c4ccc(OC)cc4)cc3)[C@@H]2C1`, the CPE inhibition is -7.09%.

As for `CC(C)NC(=O)N(C)C[C@@H]1Oc2ncc(C3=CCCCC3)cc2C(=O)N([C@H](C)CO)C[C@@H]1C`, the CPE inhibition was 4.71%. With `COc1ccc(-c2cc(NC=O)c3ncc(-c4cc(OC)c(OC)c(OC)c4)n3c2)c(OC)c1`, the CPE inhibition was 42.3% (active). On to `COCCn1c(SCC(=O)Nc2cc(Cl)ccc2OC)nc2c(c1=O)SC(C)C2` (centres undefined), for which the CPE inhibition is 1.59%. As for `COc1ccc(S(=O)(=O)Nc2ccc3c(c2)CC(=O)N([C@H](C)CO)C[C@H](C)[C@@H](CN(C)C(=O)NC(C)C)O3)cc1`, the CPE inhibition is 21.3% (active). To `CCN1CCN(C(=O)N(Cc2ccc(Cl)cc2)S(=O)(=O)c2ccc(C)cc2)CC1` belongs -3.82%; to `O=C(C[C@@H]1CC[C@H]2[C@@H](COC[C@H](O)CN2S(=O)(=O)c2ccc(F)cc2)O1)N[C@H]1CCN(Cc2ccccc2)C1`, 24.2% (active); to `OC[C@@H]1[C@H](c2ccc(C#Cc3ccccc3)cc2)[C@@H]2CN(Cc3cncnc3)CCCCN12`, 4.64%. Regarding `COc1ccc(N(CC(=O)N/N=C/c2cccs2)S(=O)(=O)c2ccc(OC)c(OC)c2)cc1`, the CPE inhibition was 6.81%. For `CCOC(=O)c1c(NC(=O)Cn2nc(C(F)(F)F)cc2C)sc2c1CCC2`, the CPE inhibition is -2.63%. Take `CN(C)CCCNC(=O)C[C@@H]1C=C[C@H](NC(=O)c2ccccc2F)[C@H](CO)O1`: the CPE inhibition was -4.33%. Take `O=C(C[C@H]1CC[C@@H](NC(=O)CC2CC2)[C@@H](CO)O1)NCc1ccccc1`: the CPE inhibition is 3.95%. Consider `C[C@H](CO)N1C[C@H](C)[C@@H](CN(C)C(=O)CCC(F)(F)F)OCCCC[C@H](C)Oc2ccc(NC(=O)C3CCCCC3)cc2C1=O`, for which the CPE inhibition is -0.808%. `O=C(C[C@@H]1CC[C@H]2[C@@H](COC[C@@H](O)CN2C(=O)Nc2ccc(F)cc2)O1)NCC1CC1`: the CPE inhibition is -0.669%.

Take `C[C@@H]1CCCCO[C@@H](CN(C)C(=O)CCC(F)(F)F)[C@@H](C)CN([C@H](C)CO)C(=O)c2cc(NC(=O)CCC(F)(F)F)ccc2O1`: the CPE inhibition is 4.89%. In the case of `C[C@@H]1CCCCO[C@@H](CN(C)C(=O)Nc2ccc(F)cc2)[C@H](C)CN([C@@H](C)CO)C(=O)c2cc(NS(=O)(=O)c3ccccc3)ccc2O1`, the CPE inhibition is -1.25%. As to `CN(C)CC(=O)N1CC2(C1)[C@H](c1ccccc1)[C@H](CO)N2C(=O)C1CC1`, the CPE inhibition was 24.3% (active). On to `C[C@@H]1CN([C@H](C)CO)C(=O)c2cccc(NS(=O)(=O)c3ccccc3)c2O[C@@H]1CN(C)Cc1ccc(C(=O)O)cc1`, for which the CPE inhibition was -6.23%. On to `C[C@@H]1CCCCO[C@H](CN(C)Cc2ccccc2)[C@@H](C)CN([C@H](C)CO)C(=O)c2cc(NC(=O)Cc3ccccc3)ccc2O1`, for which the CPE inhibition was -14%. In the case of `O=C(C[C@@H]1C=C[C@@H](NC(=O)c2ccccn2)[C@@H](CO)O1)NCc1cc(F)cc(F)c1`, the CPE inhibition is -1.09%. For the molecule `COC(=O)C[C@@H]1CC[C@@H]2[C@H](COc3ccc(NS(=O)(=O)c4ccccc4F)cc3C(=O)N2C)O1`, the CPE inhibition was 1.86%. Regarding `C[C@@H]1CN([C@H](C)CO)C(=O)c2cc(NC(=O)Nc3ccc(F)cc3)ccc2O[C@@H](C)CCCCO[C@@H]1CN(C)S(=O)(=O)c1cn(C)cn1`, the CPE inhibition was 2.14%. In the case of `C[C@@H]1CN([C@H](C)CO)C(=O)Cc2cc(NC(=O)Cc3ccccc3)ccc2O[C@H]1CN(C)S(=O)(=O)c1cccs1`, the CPE inhibition is 1.69%. In the case of `O=S(=O)(c1ccccc1)N1CC[C@@H]2[C@H]1c1cc(C#Cc3cccc(F)c3)ccc1N[C@@H]2CO`, the CPE inhibition was -8.72%.

In the case of `CN(C)CC(=O)N[C@@H]1C[C@@H]2O[C@H](CO)CC[C@@H]2O[C@@H]1CCc1ccc(C#Cc2ccccc2)cc1`, the CPE inhibition is 6.51%. With `O=C(CSc1ncnc2sccc12)N1CCN(C(=O)c2cccs2)CC1` the figure was 2.68%; with `CC(C)CNc1cccc2c1S(=O)(=O)N[C@H](C)CO2`, 2.95%; with `C[C@H]1CN([C@@H](C)CO)C(=O)c2cc(-c3ccccc3F)cnc2O[C@@H]1CN(C)C`, -7.94%.

`CO[C@@H]1CN(C)C(=O)c2cc(NS(=O)(=O)c3cn(C)cn3)ccc2OC[C@@H](C)NC[C@H]1C`: the CPE inhibition is -0.807%. `CCOC(=O)c1cccc(NC(=O)CCOc2ccccc2)c1`: the CPE inhibition was -0.064%.

In the case of `CN(C)C(=O)c1ccc(-c2ccc([C@@H]3[C@@H](CO)N4CCCCN(Cc5cncnc5)C[C@@H]34)cc2)cc1`, the CPE inhibition is 5.96%. With `COc1ccc(CCNC(=S)N2CCN(S(=O)(=O)c3ccc(F)cc3)CC2)cc1` the figure was 53.1% (active); with `O=C(Nc1ccccc1F)N[C@@H]1C=C[C@H](CC(=O)N2CCCCC2)O[C@@H]1CO`, -0.192%. On to `CC=Cc1ccc2n(c1=O)C[C@H]1[C@H](CO)[C@@H](C(=O)N3CCCCC3)N(Cc3ccccn3)[C@@H]21` (mixture of isomers), for which the CPE inhibition is 14.3%.

For the molecule `Cc1noc(C)c1NC(=O)N(C)C[C@@H]1Oc2c(NC(=O)CCCCCC(=O)Nc3ccccc3N)cccc2C(=O)N([C@H](C)CO)C[C@@H]1C`, the CPE inhibition was 57.6% (active).
